# Most compounds without a hit are left out; they make up all but 7.9% or so of the library.
# MARV entry inh: Marburg virus entry inhibition. hit rate 1.8% among 300,000. Marburg virus pseudotyped entry inhibition, cell reporter. Potency, µM (series often up to 37.8 µM), most hits filed as inhibitors; calls by dose curve; tested in HEK293 cells
# HCMV antiviral: blocks human cytomegalovirus replication. HFF cells, HCMV-luciferase reporter, 72 h; stronger effect = lower value. activity change, negative = inhibition, % at 57.5 µM. hit rate 4.5% among 410,000; in the data active = activity change below about -60%; inconclusive = no clear call, values can overlap the other calls; inactive = above about -39%
#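 Luciferase read-out from HCMV-luciferase-infected HFFs (MOI 1 PFU/cell) 72 h post infection at 37C; compounds added after 16 h cell attachment; activity normalized between buffer-only basal and Salinomycin (10uM) inhibitor controls.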
# Lassa entry inh: Lassa virus entry inhibition; Lassa virus pseudotype entry inhibition, cell reporter; hit rate 1.2% among 300,000; Potency, µM (series often up to 37.9 µM), actives largely listed as inhibitors; calls by dose curve; tested in HEK293 cells; also: nearly all actives have a fitted effect of over 50% in size
# HCV inhibitor: inhibitors of hepatitis C virus infection; hit rate 3.4% among 340,000; Huh7.5.1 HCVcc-Cre infection, luciferase reporter, 44 h; AID 651820; Potency, µM (doses to about 41.8 µM), hits mostly inhibitors; active = well fitted inhibition curve with a large enough effect; inconclusive = small, poorly fitted or top-dose-only effect, or another doubt; inactive = no such curve, though single readings can be large or run the other way
#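 1,000 cells/well; 4 h culture; + compound; + HCVcc-Cre (~0.5 moi); 44 h; luciferase substrate, RT 15 min; read 15 sec.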
# FMDV inh: foot and mouth disease virus antiviral activity | FMDV antiviral cell-based qHTS | Potency, µM (highest dose often 57.9 µM), actives largely listed as inhibitors | hit rate 1.2% among 410,000 | AID 1159524; calls by dose curve; tested in HEK293T cells; also: read-out not given here; nearly all actives have a fitted effect of over 45% in size
# A number is an active result; – = inactive; ? = inconclusive; · = no result shown; [ ] = dose if it differs, or a comment.
SMILES,MARV entry inh,HCMV antiviral,Lassa entry inh,HCV inhibitor,FMDV inh
Cc1ccc(C(=O)NCCCn2ccnc2)cc1[N+](=O)[O-],–,–,–,–,–
O=C(NC(=S)Nc1cc(Cl)ccc1O)c1cccc(Br)c1,·,?,·,11µM,–
CCN(CC)CCn1c2ccccc2c2nc3ccccc3nc21,·,-102,·,?,–
COc1ccc2[nH]c3c(c2c1)CCN1C(=O)N([C@@H](C)C(=O)NCc2ccccc2OC)C(=O)[C@]31C,·,–,·,13µM,–
Cc1ccc(NC(=O)c2c(Nc3ccccc3C)sc(C(=O)c3ccccc3)c2N)cc1,·,–,?,·,?
COc1cc(CN2CCc3nnc(C(NS(C)(=O)=O)C(C)C)n3CC2)ccc1F (centres undefined),·,·,·,·,–
CC(C)(C)c1ccc(C(=O)NC(Cc2c[nH]c3ccccc23)C(=O)OCC(=O)c2ccccc2)cc1 (centres undefined),·,–,?,·,–
CN(CC(=O)NCc1ccc(F)cc1)S(=O)(=O)c1ccc(Br)s1,–,-71.4,–,–,–
CCOc1ccccc1OCCC(=O)OCC(=O)c1ccc[nH]1,·,–,·,–,–
Cc1ccc(C(=O)Nc2cccc(S(=O)(=O)N3CCCCC3)c2)cc1S(=O)(=O)N1CCOCC1,·,–,·,8.9µM,?
Cc1ccc(NC(=O)Nc2ccc3c(c2)nc(C)n3C)cc1,11.2µM,–,?,?,–
Cn1c(=O)c2cc(NC(=O)Cc3ccccc3F)ccc2n1Cc1ccc(Cl)cc1,·,–,·,·,–
COc1ccccc1S(=O)(=O)Cc1ccc(C(=O)N2CCN(c3ccccc3)CC2)o1,–,–,–,–,?
COC(=O)C1=C(c2ccccc2OCc2ccccc2)C[C@@H]2CC[C@H]1N2C(=O)NCc1ccc(Cl)cc1,·,–,·,11µM,–
CCN(C)C(=O)C1=CN2CCN(Cc3ccccc3C(F)(F)F)C(=O)N=C2O1,·,–,·,·,·
c1ccc2c(c1)CCC[C@H]2Nc1nc2ccccc2[nH]1,–,·,?,·,·
C/C(=N\NC(=O)COc1ccc(C(C)(C)C)cc1)c1ccc(N2CCOCC2)cc1,–,–,1.3µM,–,–
O=C(NC1CC1)c1ccc(-c2nc3ccccc3s2)s1,1.4µM,–,1.3µM,?,?
CC(Oc1ccc(Cl)cc1)c1ccnn1S(=O)(=O)c1ccc(Cl)cc1 (centres undefined),–,–,–,?,?
COc1ccc(COC(=O)CCCN=C2NS(=O)(=O)c3ccccc32)cc1F,·,–,·,·,–
COc1ccc(-c2[nH]ncc2/C=C(/C#N)C(=O)NC2CCCCCC2)cc1,10µM,?,?,22.4µM,–
O=C(Nc1ccccc1)NC1CCS(=O)(=O)C1 (centres undefined),–,–,–,–,–
CC(C)(C)c1ccc(S(=O)(=O)CC(O)CSc2nc3c(cc2C#N)CCCC3)cc1 (centres undefined),?,–,–,–,–
CCCCNC(=O)CCc1c(C)nc2nc(-c3cc(OC)cc(OC)c3)nn2c1C,–,-95,–,–,–
COc1cccc(O)c1CN1CCC2(CC1)c1ccccc1[C@@H](NC(=O)c1ccsc1)[C@@H]2OC,·,·,·,·,–
SMILES,MARV entry inh,HCMV antiviral,Lassa entry inh,HCV inhibitor,FMDV inh
CC(C)C(=O)N1CCN(c2nc3ccc(Cl)cc3s2)CC1,·,–,·,?,–
CCOc1cc2sc(N3CCC(C(=O)NCCCN4CCCC4=O)CC3)nc2cc1Br,·,–,·,?,–
Cc1c(NC(=O)c2ccc(S(=O)(=O)N(C)C)cc2)cccc1-n1cnnn1,·,–,·,–,–
CCCN(C(=O)c1cc2c(=O)oc3ccccc3c2s1)c1ccccc1C,–,–,–,·,40µM
CCOC(=O)Nc1c[n+](N2CCOCC2)no1,–,·,·,·,·
CCCc1cc(N2CCN(c3ccc(OC)cc3)CC2)n2cnnc2n1,–,-78,–,·,?
NC[C@H](Cc1ccccc1)NCCCCC1CCCCC1,·,–,·,?,–
C[C@H](NC(=O)c1[nH]cnc1C(=O)Nc1ccc(CNC(=O)OC(C)(C)C)cc1)C(=O)OCc1ccccc1,·,–,·,?,17.8µM
N#Cc1ccccc1COC(=O)CCCC1=NS(=O)(=O)c2ccccc2N1,·,–,·,–,–
O=C(Nc1ccc(O)cc1)c1cc2ccccc2c(=O)s1,?,-70.5,–,?,–
CCCNC(=O)c1ccc(SCC(=O)N(CC)CC)c([N+](=O)[O-])c1,–,-67.4,–,?,–
